Test results from PubChem BioAssay (NCI).
The panel holds about 83,000 compounds, 20% with a hit somewhere; the sample as a whole holds those more often.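 Interpretation: 100, growth as untreated; towards 0, rising growth inhibition; 0, no net growth; 0 to -100, cell death. Compounds scoring below 10 were considered active.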 The source made the active and inactive calls.

Columns and labels:
Assay in all cases: NCI-60 one-dose screen, 48 h (100 = growth as untreated, 0 = no growth, -100 = all killed)
Conditions in all cases: 10 µM unless noted
SK-MEL-2 melanoma = tested on: SK-MEL-2 melanoma
EKVX NSCLC = tested on: EKVX NSCLC
SN12C renal = tested on: SN12C renal
UO-31 renal = tested on: UO-31 renal
TK-10 renal = tested on: TK-10 renal
ACHN renal = tested on: ACHN renal
CAKI-1 renal = tested on: CAKI-1 renal
A498 renal = tested on: A498 renal
MOLT-4 leukemia = tested on: MOLT-4 leukemia
SR leukemia = tested on: SR leukemia
RPMI-8226 leukemia = tested on: RPMI-8226 leukemia
OVCAR-8 ovarian = tested on: OVCAR-8 ovarian
OVCAR-5 ovarian = tested on: OVCAR-5 ovarian
OVCAR-4 ovarian = tested on: OVCAR-4 ovarian
SK-OV-3 ovarian = tested on: SK-OV-3 ovarian
IGROV1 ovarian = tested on: IGROV1 ovarian
OVCAR-3 ovarian = tested on: OVCAR-3 ovarian
HS 578T breast = tested on: HS 578T breast
NCI/ADR-RES ovarian = tested on: NCI/ADR-RES ovarian

Measured: growth

Cn1c(-c2c(N)n(Cc3ccc(C(F)(F)F)cc3)c3nc(C#N)c(C#N)nc23)nc2ccccc21
inactive: SK-MEL-2 melanoma 15.4% | SN12C renal 14.4% | OVCAR-5 ovarian 30% | OVCAR-4 ovarian 22.6% | IGROV1 ovarian 16.9% | HS 578T breast 12.4%
active: EKVX NSCLC 1.13% | UO-31 renal -23% | TK-10 renal -12.9% | ACHN renal 3.12% | CAKI-1 renal 9.68% | A498 renal -6.26% | MOLT-4 leukemia -16.8% | SR leukemia -35.5% | RPMI-8226 leukemia -42.3% | OVCAR-8 ovarian 7.05% | SK-OV-3 ovarian -4.02% | OVCAR-3 ovarian -8.62% | NCI/ADR-RES ovarian 6.65%

N#C/C(=C\c1ccc2c(c1)OCO2)n1nnc2cc(F)c(F)cc21
inactive: SK-MEL-2 melanoma 78.7% | EKVX NSCLC 82.7% | SN12C renal 68.3% | UO-31 renal 61.3% | TK-10 renal 101% | ACHN renal 65.1% | CAKI-1 renal 50.7% | A498 renal 44.9% | MOLT-4 leukemia 63.9% | SR leukemia 42.6% | RPMI-8226 leukemia 64.5% | OVCAR-8 ovarian 60.7% | OVCAR-5 ovarian 96.8% | OVCAR-4 ovarian 64.6% | SK-OV-3 ovarian 83.6% | IGROV1 ovarian 71.8% | OVCAR-3 ovarian 31.8% | HS 578T breast 84.7% | NCI/ADR-RES ovarian 27.4%

N#CC1=C(c2ccc(Br)cc2)NC(SCC(=O)c2ccc(Br)cc2)NC1=O (configuration not stated)
inactive: SK-MEL-2 melanoma 98% | EKVX NSCLC 104% | SN12C renal 109% | UO-31 renal 89.9% | TK-10 renal 118% | ACHN renal 109% | CAKI-1 renal 97.1% | A498 renal 80.1% | MOLT-4 leukemia 92% | SR leukemia 101% | RPMI-8226 leukemia 107% | OVCAR-8 ovarian 103% | OVCAR-5 ovarian 101% | OVCAR-4 ovarian 101% | SK-OV-3 ovarian 110% | IGROV1 ovarian 114% | OVCAR-3 ovarian 102% | HS 578T breast 97% | NCI/ADR-RES ovarian 107%

CN1CCN(CC(=O)Nc2nc(-c3cccc(NS(=O)(=O)c4cccc5c(N(C)C)cccc45)c3)cs2)CC1
inactive: SK-MEL-2 melanoma 94.3% | EKVX NSCLC 66.4% | SN12C renal 69.7% | UO-31 renal 58.3% | TK-10 renal 100% | ACHN renal 82.3% | CAKI-1 renal 67.9% | A498 renal 96.8% | MOLT-4 leukemia 46.2% | SR leukemia 11.5% | RPMI-8226 leukemia 24.2% | OVCAR-8 ovarian 87.9% | OVCAR-5 ovarian 86.6% | OVCAR-4 ovarian 61.2% | SK-OV-3 ovarian 93.1% | IGROV1 ovarian 86.6% | OVCAR-3 ovarian 74.4% | HS 578T breast 75% | NCI/ADR-RES ovarian 87.3%

C=CCn1c(C)nc2cc(Nc3nc(N4CCCC4)nc4ccccc34)ccc21
active: SR leukemia 5.75%
inactive: SK-MEL-2 melanoma 109% | EKVX NSCLC 97.7% | SN12C renal 90.3% | UO-31 renal 68.1% | TK-10 renal 108% | ACHN renal 103% | CAKI-1 renal 84.9% | A498 renal 71.4% | MOLT-4 leukemia 49.9% | RPMI-8226 leukemia 55% | OVCAR-8 ovarian 84.1% | OVCAR-5 ovarian 123% | OVCAR-4 ovarian 91.3% | SK-OV-3 ovarian 123% | IGROV1 ovarian 95.4% | OVCAR-3 ovarian 105% | HS 578T breast 86.8% | NCI/ADR-RES ovarian 83.3%

COc1ccc2[nH]c(O)c(/C=c3/cc4c(c(-c5ccc(F)c(OC)c5)n3)=Nc3ccccc3-4)c2c1
active: MOLT-4 leukemia 1.77% | SR leukemia 2.4% | RPMI-8226 leukemia -20.4% | OVCAR-4 ovarian 6.42% | OVCAR-3 ovarian -34.4%
inactive: SK-MEL-2 melanoma 96.3% | EKVX NSCLC 89.5% | SN12C renal 88.6% | UO-31 renal 74.7% | TK-10 renal 87.2% | ACHN renal 52.2% | CAKI-1 renal 88.3% | A498 renal 69.6% | OVCAR-8 ovarian 60.4% | OVCAR-5 ovarian 93.9% | SK-OV-3 ovarian 107% | IGROV1 ovarian 84.6% | HS 578T breast 84.7% | NCI/ADR-RES ovarian 32.7%

O=C1C=C[C@]2(C[C@@H](c3cccc(C(F)(F)F)c3)O[C@@H](c3cccc(C(F)(F)F)c3)O2)O1
inactive: EKVX NSCLC 80.9% | CAKI-1 renal 32.8% | A498 renal 31% | OVCAR-8 ovarian 38.5% | OVCAR-5 ovarian 86.2% | OVCAR-4 ovarian 48.9% | SK-OV-3 ovarian 84.9% | IGROV1 ovarian 22.3% | NCI/ADR-RES ovarian 51.3%
active: SK-MEL-2 melanoma -26.7% | SN12C renal 0.629% | UO-31 renal -77.3% | TK-10 renal -85.5% | ACHN renal -49.4% | MOLT-4 leukemia 3.17% | SR leukemia 9.17% | RPMI-8226 leukemia -2.8% | OVCAR-3 ovarian -33.1% | HS 578T breast -4.02%

N=C(N)c1ccc(-c2ccc(-c3cncc4ccccc34)s2)s1
inactive: SK-MEL-2 melanoma 79.3% | A498 renal 70.2% | SK-OV-3 ovarian 64.4%
active: EKVX NSCLC -65.7% | SN12C renal -63% | UO-31 renal -76.6% | TK-10 renal -93.5% | ACHN renal -88.5% | CAKI-1 renal -91.4% | MOLT-4 leukemia -50.3% | SR leukemia -29.3% | RPMI-8226 leukemia -33.5% | OVCAR-8 ovarian -67.9% | OVCAR-5 ovarian -69.3% | OVCAR-4 ovarian -90.4% | IGROV1 ovarian -75.1% | OVCAR-3 ovarian -85.5% | HS 578T breast -49.6% | NCI/ADR-RES ovarian -53%
